Records with an inconclusive call do not appear. Activity calls are given as the source filed them. Calls come from the whole dose curve; as a rule, active = well fitted cell-killing curve with a large enough effect; inconclusive = small, poorly fitted or top-dose-only effect; inactive = flat fitted curve, though single readings scatter.
Assay: DAPI mCherry counterscreen qHTS for Zika virus inhibitors; note: nearly all actives have a fitted effect of over 55% in size
Settings: Vero cells, DAPI nuclear count cytotoxicity, imaging 48-72 h, infected with Zika reporter virus, MOI 1; series mostly up to 32.6 µM
Source text: Assay Submitters (PI): Avindra Nath, Ph.D., National Institute of Neurological Disorders and Stroke (NINDS), Bethesda, MD Radhakrishnan Padmanabhan, Ph.D., Georgetown University (GU), Washington D.C. Zika Virus causes congenital defects, including microcephaly and is associated with Guillain-Barre syndrome, eningoencephalitis and myelitis in infected adult. […] Using a target-based approach, we hope to establish a screening paradigm to uncover novel, cell-active NS2B-NS3 protease (Zika Virus) specific inhibitors from NCATS' collection of small molecules using qHTS. […] Four assay panel was created to identify potential Zika Virus inhibitors. Namely, (1) GU unlinked NS2B-NS3 AMC tagged protease qHTS, (2) GU unlinked NS2B-NS3 Rhodamine tagged protease qHTS, (3) NINDS linked NS2B-NS3 AMC tagged protease qHTS, (4) NINDS linked NS2B-NS3 Rhodamine tagged protease qHTS. Active compounds were re-acquired and re-screened to confirm inhibition. Inhibitors were further screened against various confirmatory and counterscreens in dose response format. […] A DAPI (mCherry counterscreen) which determine Vero cell cytotoxicity was used to exclude false positive compounds. […] Early Translation Branch (ETB) National Center for Advancing Translational Sciences (NCATS), Rockville, MD National Institute of Health (NIH), Bethesda, Maryland
384 well ZIKV-mCherry & mCherry DAPI counterscreen: We have developed a new orthogonal imaging assay in 384-well plate format, which uses recombinant virus ZIKV-mCherry in Vero cells. Briefly, 30 microL of Vero cells derived from a green monkey cell line, were dispensed by Multidrop Dispenser into a clear solid bottom black 384 well plate (ultracarrier, Perkin Elmer LifeSciences) at a concentration of 5,000 cells per well. The plate was incubated overnight in a CO2 incubator at 37 degrees C. Compounds were delivered as a 126 nL DMSO solution by Kalypsys pintool transfer. Following compound transfer, 10 microL of ZIKV-mCherry was added at an MOI of 1 and incubated in a CO2 incubator for 48-72 hrs at 37 degrees C. After sufficient incubation of infected cells in test plates, 8 microL of 32% PFA was dispensed into assay plates to fix cells and incubated for 20 min at room temperature. Plates were washed 3 times with PBS using BioTek EL406 microplate washer/dispenser. After washing, 30 microL of PBS with 0.01% TX-100 containing Hoechst dye was dispensed into the each well of the plates for nuclear staining. 384-well plates were imaged on an automated, widefield high content imager (INCell 2200, GE Healthcare) using a 10x/0.45 NA lens and standard DAPI (nuclear stain) and mCherry (cy5) excitation and emission filters. The TIFFs were quantitated using the canned Multi Target Analysis protocol (GE Investigator Workstation software v3.7.2). Briefly, nuclei from the DAPI channel were identified using top hat segmentation and a sensitivity setting of 96 and minimum size area of 35 microm2. A recombinant Zika viral infection was monitored in the Cy5 channel (cells) using a 2 microm collar dilation from the nuclear bitmap. mCherry objects with an average nuclear RFU intensity above 450 (3 stdev above mean negative control wells) were considered "mcherry positive" and data was analyzed by percent infection rate.
With `O=C(Nc1c(C(=O)O)oc2ccccc12)c1ccc(C(F)(F)F)cc1` the Potency was “inactive”.
In the case of `COc1ccc(-c2ccccc2)cc1NS(=O)(=O)c1cc(Cl)cc(Cl)c1O`, the Potency was 11.2 µM (active).
In the case of `O=c1cc(-c2ccccc2)oc2cc(O)c(O)c(O)c12`, the Potency was “inactive”.
With `Cc1oc2c(cc(NS(=O)(=O)c3ccc(Br)cc3)c3ccccc32)c1C(=O)OCc1ccccc1` the Potency was “inactive”.
For `O=C(Nc1ccc(C(=O)OCc2cc(=O)n3c4c(sc3n2)CCCC4)cc1)c1ccc(F)cc1`, the Potency was “inactive”.
For `O=C(O)c1ccc(NC(=O)c2cn(-c3ccccc3)nc2-c2ccc(Br)cc2)cc1`, the Potency was 35.5 µM (active).
For `O=c1c(O)c(Br)ccc2c(Br)c(O)c(O)c(O)c12`, the Potency was “inactive”.
For `CCc1oc2ccccc2c1C(=O)c1cc(Br)c(O)c(Br)c1`, the Potency was 11.2 µM (active).
With `Cc1c(C)n(Cc2ccc(-c3ccccc3C(=O)O)cc2)c2ccc(C(=O)N[C@@H](C)c3ccc([N+](=O)[O-])cc3)cc12` the Potency was 35.5 µM (active).
With `COc1ccc(Cl)c(Nc2nc3ccccc3nc2NS(=O)(=O)c2cccc(NC(=O)C(C)(C)N)c2)c1` the Potency was 22.4 µM (active).
For `Cc1ccc(S(=O)(=O)Nc2cc(SCC(=O)O)c(O)c3ccccc23)cc1[N+](=O)[O-]`, the Potency was 8.91 µM (active).
With `CC(C)c1ccc2c(c1)c(SC(C)(C)C)c(CC(C)(C)C(=O)O)n2Cc1ccc(Cl)cc1` the Potency was 11.2 µM (active).
For `COc1cc(C(=O)NS(=O)(=O)c2ccccc2C)ccc1Cc1cn(C)c2ccc(NC(=O)OC3CCCC3)cc12`, the Potency was 35.5 µM (active).
In the case of `CC1(C)CCC(CN2CCN(c3ccc(C(=O)NS(=O)(=O)c4ccc(NCC5CCOCC5)c([N+](=O)[O-])c4)c(Oc4cnc5[nH]ccc5c4)c3)CC2)=C(c2ccc(Cl)cc2)C1`, the Potency was 5.62 µM (active).
With `Nc1c(S(=O)(=O)O)cc(Nc2ccc(Nc3nc(Cl)nc(Nc4ccc(S(=O)(=O)O)cc4)n3)c(S(=O)(=O)O)c2)c2c1C(=O)c1ccccc1C2=O` the Potency was “inactive”.
In the case of `O=C(Nc1ccc(S(=O)(=O)Nc2nccs2)cc1)C(c1ccccc1)c1ccccc1`, the Potency was “inactive”.
For `O=C(COc1ccccc1C(=O)OCC(=O)Nc1cccc2ccccc12)Nc1ccc(Br)cc1`, the Potency was “inactive”.
For `COc1cc(Nc2nc3ccccc3nc2NS(=O)(=O)c2cccc(NC(=O)c3ccc(C)c(OC)c3)c2)cc(OC)c1`, the Potency was 4.47 µM (active).
In the case of `CC1CCN(C(c2ccc(F)cc2)c2ccc(C(C)C(=O)O)cc2-c2ccc(C(F)(F)F)cc2)CC1` (stereo not given), the Potency was 8.91 µM (active).
In the case of `O=C(NCc1ccc(Oc2ccccc2)cc1)c1nc(-c2cc(Br)c(O)c(Br)c2)no1`, the Potency was 8.91 µM (active).
With `CC(=O)Oc1cc2c(c(C)c1OC(C)=O)CC=C1[C@@]2(C)CC[C@@]2(C)[C@H]3C[C@](C)(C(=O)O)CC[C@]3(C)CC[C@]12C` the Potency was 2.82 µM (active).
With `O=c1oc2ccccc2cc1-c1nnc(Nc2ccc(Cl)cc2Cl)s1` the Potency was “inactive”.
For `N#Cc1ccc(N2N=C3c4ccc(C(=O)O)cc4CC[C@@H]3[C@@H]2C2CCCC2)cc1Cl`, the Potency was 4.47 µM (active).
With `COc1ccc(C(=O)Nc2ccc(C(=O)OCc3cc(=O)n4nc(C(C)C)sc4n3)cc2)cc1` the Potency was “inactive”.
For `O=C(OC1Cc2c(O)cc(O)cc2OC1c1cc(O)c(O)c(O)c1-c1c(C2Oc3cc(O)cc(O)c3CC2OC(=O)c2cc(O)c(O)c(O)c2)cc(O)c(O)c1O)c1cc(O)c(O)c(O)c1` (stereo not given), the Potency was “inactive”.
For `CC(C)c1cccc2c(-c3ccccc3)cc(-c3ccc(-c4ccc(C(=O)O)cc4)[nH]3)nc12`, the Potency was 25.1 µM (active).
For `CC(=O)C(N=Nc1ccc(S(=O)(=O)Nc2ccccn2)cc1)C(=O)Nc1ccc(Cl)cc1` (stereo not given), the Potency was “inactive”.
For `CCOC(=O)c1ccc(N2C(=O)c3n[nH]c(-c4cccs4)c3C2c2ccc(C(C)(C)C)cc2)cc1` (stereo not given), the Potency was 10 µM (active).
With `CN(C)[C@@H]1C(=O)C(C(=O)NCN2CCCC2)=C(O)[C@@]2(O)C(=O)C3=C(O)c4c(O)cccc4[C@@](C)(O)C3C[C@@H]12` (stereo not given in full) the Potency was “inactive”.
With `CCCCCc1ccc(/C=C/C(=O)Nc2cc(Cl)ccc2C(=O)O)cc1` the Potency was 35.5 µM (active).
In the case of `N#CC(c1ccc(Cl)cc1)c1c(Cl)cc(-n2ncc(=O)[nH]c2=O)cc1Cl` (stereo not given), the Potency was 25.1 µM (active).
With `CCCCc1nn2c(=O)cc(COC(=O)c3ccc(NC(=O)CCc4ccccc4)cc3)nc2s1` the Potency was “inactive”.
With `CCN(Cc1cccc(S(=O)(=O)O)c1)c1ccc(C(=C2C=CC(=[N+](CC)Cc3cccc(S(=O)(=O)O)c3)C=C2)c2ccccc2S(=O)(=O)[O-])cc1` the Potency was “inactive”.
In the case of `Cc1ccc(NC(=O)c2ccc3c(O)c(S(=O)(=O)c4ccccc4)c(=O)[nH]c3c2)cc1Cl`, the Potency was “inactive”.
In the case of `Cc1cccc(C(=O)Nc2ccc(C(=O)OCc3cc(=O)n4nc(C5CC5)sc4n3)cc2)c1`, the Potency was 15.8 µM (active).
In the case of `O=C1NC(=O)c2cc(Nc3ccccc3)c(Nc3ccccc3)cc21`, the Potency was 31.6 µM (active).
With `O=C(O)CSc1nc2ccc(NC(=O)COc3ccc(Cl)cc3)cc2s1` the Potency was “inactive”.
With `CC(C)=CCCC1(C)C=Cc2c(O)c3c(c(CC=C(C)C)c2O1)OC12C(=CCCC1C(C)(C)O[C@@]2(C/C=C(\C)C(=O)O)C(=O)O)C3=O` (stereo not given in full) the Potency was 15.8 µM (active).
In the case of `N#CC(C#N)=C(N)/C(C#N)=C/c1cc(O)c(O)c(O)c1`, the Potency was “inactive”.
In the case of `O=C(O)c1ccccc1Nc1cccc(OCc2ccc3ccccc3n2)c1`, the Potency was 31.6 µM (active).

— PubChem BioAssay AID1347156 (National Center for Advancing Translational Sciences (NCATS), 2019)
Potency is the fitted concentration of half-maximal effect.
